High-throughput results deposited in PubChem BioAssay by several laboratories.
In the library only some 3.8% were active in any assay of this set; here they are far more common.
M18AAP inhibitor: PfM18AAP inhibitors, malaria aminopeptidase, primary screen, biochemical, QFRET, recombinant enzyme; inhibition, % at 7.35 µM; AID 1822, 2009; M18 aspartyl aminopeptidase (Plasmodium falciparum 3D7); H-Glu-NHMec fluorogenic cleavage; 1.2% of 290,000 active;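 active = inhibition above the campaign mean inhibition over all tested compounds plus 3 SD, cut at about 28% in these data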
PAFAH1B3 FP inh: PAFAH1B3 enzyme inhibitors, primary screen, biochemical, fluorescence polarization, human; Platelet-activating factor acetylhydrolase IB subunit alpha1 (Homo sapiens), Q15102; recombinant PAFAH1B3, FP-rhodamine probe; inhibition, % at 3.39 µM; 0.28% of 340,000 active;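 active = inhibition above the screen-wide average of all tested compounds plus 3 SD, cut at about 25% in these data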
PAFAH1B2 FP inh: PAFAH1B2 enzyme inhibitors, primary screen, biochemical, fluorescence polarization, human | 1.2% of 340,000 active | recombinant PAFAH1B2, FP-rhodamine activity probe | Platelet-activating factor acetylhydrolase IB subunit alpha2 (Homo sapiens), P68402 | inhibition, % at 3.39 µM;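 active = inhibition above the mean of all tested compounds plus 3 SD, cut at about 24% in these data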
Target sequence (P68402 whole entry, looked up): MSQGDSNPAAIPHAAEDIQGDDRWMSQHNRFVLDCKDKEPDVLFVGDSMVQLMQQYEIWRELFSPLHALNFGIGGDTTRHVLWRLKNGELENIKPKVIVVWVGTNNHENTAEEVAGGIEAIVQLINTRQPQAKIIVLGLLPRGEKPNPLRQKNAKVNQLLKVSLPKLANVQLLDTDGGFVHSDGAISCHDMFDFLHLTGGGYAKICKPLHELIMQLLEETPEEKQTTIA
PAFAH2 inh: PAFAH2 enzyme inhibitors, primary screen, biochemical, fluorescence polarization, human. Platelet-activating factor acetylhydrolase 2, cytoplasmic (Homo sapiens), Q99487. inhibition, % at 3.39 µM. recombinant PAFAH2, FP-rhodamine activity probe. 0.99% of 340,000 active;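 active = inhibition above the mean over all tested compounds plus 3 SD, cut at about 30% in these data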;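 note: inhibitors block probe labeling of enzyme so polarization drops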
DSG3 Ab inh: inhibitors of pemphigus antibody binding to DSG3, primary screen, biochemical, bead-based, flow cytometry, scFv-GFP. AID 588358, 2011. 0.48% of 310,000 active. binding (percent of control), % at 10 µM. Desmoglein-3 (Homo sapiens), P32926. DSG3-coupled beads, scFv-anti-DSG3-GFP binding; hits give low values;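 active = binding more than 3 SD below its plate's average and above zero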;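 note: hits lower antibody fragment binding to DSG3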
pPAFAH FP inh: pPAFAH enzyme inhibitors, primary screen, biochemical, fluorescence polarization, human. recombinant pPAFAH, FP-rhodamine probe fluorescence polarization. inhibition, % at 3.39 µM. 1.5% of 330,000 active. AID 463082, 2010;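 active = inhibition above the mean inhibition across the screen plus 3 SD, cut at about 25% in these data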;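 note: inhibitors block binding of the rhodamine activity-based probe so polarization drops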
Target sequence (Q13093 whole entry, looked up): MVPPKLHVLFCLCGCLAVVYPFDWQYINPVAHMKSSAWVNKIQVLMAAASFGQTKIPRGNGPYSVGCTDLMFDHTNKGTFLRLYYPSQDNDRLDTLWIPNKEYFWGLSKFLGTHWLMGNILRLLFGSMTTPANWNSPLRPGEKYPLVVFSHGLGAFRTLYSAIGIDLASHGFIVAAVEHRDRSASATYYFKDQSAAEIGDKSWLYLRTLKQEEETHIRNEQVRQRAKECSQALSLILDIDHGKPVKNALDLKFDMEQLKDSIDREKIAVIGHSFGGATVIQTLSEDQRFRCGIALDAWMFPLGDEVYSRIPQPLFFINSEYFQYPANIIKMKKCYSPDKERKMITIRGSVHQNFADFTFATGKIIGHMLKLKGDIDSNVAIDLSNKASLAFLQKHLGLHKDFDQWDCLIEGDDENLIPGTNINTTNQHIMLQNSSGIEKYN
Each line names hits and unclear results; the compound was inactive in the other large screens.

C(=Nc1ccccc1)c1ccc[nH]1	none (no result: M18AAP inhibitor, pPAFAH FP inh)
CCC1=NNc2cccc3c(OC)ccc1c23	pPAFAH FP inh 48.4 (no result: PAFAH1B3 FP inh, PAFAH1B2 FP inh, PAFAH2 inh, DSG3 Ab inh)
COc1cc2ccccc2cc1C(=O)NC(=S)Nc1nnn(C)n1	DSG3 Ab inh -8.3
O=C(COC(=O)c1c2c(nc3ccccc13)/C(=C\c1ccco1)CC2)NC1CCCC1	none (no result: M18AAP inhibitor, pPAFAH FP inh)
S=c1[nH]nc(-c2ccc(Cl)cc2)n1Cc1ccccc1	PAFAH1B2 FP inh 37
CC(Sc1ccc(Cl)cc1)C(=O)NCc1ccc2c(c1)OCO2 (stereo unspecified)	PAFAH1B2 FP inh 24.3
CCc1ccccc1NC(=O)CCC(=O)c1cccs1	none
Cc1ccc(NC(=O)COC(=O)CCC(=O)c2cccs2)c(C)c1	DSG3 Ab inh 91
CN(C(=O)CSc1nc2c(cnn2-c2ccccc2)c(=O)[nH]1)C1CCS(=O)(=O)C1 (stereo unspecified)	none (no result: PAFAH1B3 FP inh, PAFAH1B2 FP inh, PAFAH2 inh, DSG3 Ab inh)
NS(=O)(=O)c1ccc(NC(=O)COc2ccc(C(=O)c3ccc(F)cc3)cc2)cc1	DSG3 Ab inh 54.0
COCCCN(C(=O)CSc1nc2ccccc2c(=O)n1C)c1c(N)n(Cc2ccccc2)c(=O)[nH]c1=O	none (no result: M18AAP inhibitor, pPAFAH FP inh)
Cc1ccc(CSCCNS(=O)(=O)c2ccc([N+](=O)[O-])cc2)cc1	PAFAH1B2 FP inh 25
c1cc2c(cc1-c1csc(NNC3=NCCCCC3)n1)OCCO2	M18AAP inhibitor 41.2 (no result: PAFAH1B3 FP inh, PAFAH1B2 FP inh, PAFAH2 inh, DSG3 Ab inh)
COc1ccc(CCN(C)Cc2c(O)ccc3cc(Br)ccc23)cc1OC	PAFAH1B2 FP inh 36.1
Fc1cccc(/C=N/Nc2ncnc3nc[nH]c23)c1	M18AAP inhibitor 30
Cc1c(C(=O)N2CCOCC2)c(S(=O)(=O)Nc2cccc(C#N)c2)c(C)n1C	none (no result: DSG3 Ab inh)
CCOC(=O)CNC(=O)Cc1ccc(Cl)cc1	none
COc1ccc(NC2CCCN(C(=O)CCC(=O)c3ccc(F)cc3)C2)cc1 (stereo unspecified)	none
CCCCc1n[nH]c(=S)n1Cc1ccccc1	none
COC(=O)c1sccc1NC(=O)CC1C(=O)NCCN1C(=O)c1ccc(C)c(C)c1 (stereo unspecified)	none
Cc1c(NC(=O)C(C)OC(=O)CCOc2ccccc2)c(=O)n(-c2ccccc2)n1C (stereo unspecified)	none (no result: M18AAP inhibitor)
COc1cccc(CSc2nc3sc(C)c(C)c3c(=O)n2Cc2ccco2)c1	pPAFAH FP inh 25.8
CC1=CN2C(=N)/C(=C/c3ccco3)C(=O)N=C2S1	none
COc1ccc(-c2ccc3c(c2)S(=O)(=O)c2cccc(C(=O)NC4CCCCC4)c2C3=O)cc1OC	DSG3 Ab inh 53.9 (no result: M18AAP inhibitor)
Cc1cc(C)c2c(-n3cccc3)nn(C)c2n1	none
COC(=O)c1ccccc1Nc1ccccc1	none (no result: DSG3 Ab inh)
Cc1ccc(C2SCCN2C(=O)c2ccc([N+](=O)[O-])cc2)cc1 (stereo unspecified)	PAFAH1B2 FP inh 24
COc1ccc(S(=O)(=O)Nc2ccc(S(=O)(=O)N3CCCC3)cc2)cc1	none
O=[N+]([O-])c1cccc(/C=C/C=N/Nc2nc(N3CCCCC3)nc(N3CCCCC3)n2)c1	none
Cc1no[n+]([O-])c1COc1cccc(/C=N/Nc2nncn2N)c1	M18AAP inhibitor 28.3
Cc1cnc(C(=O)OCC(=O)Nc2cc(S(=O)(=O)N3CCCCC3)ccc2Cl)cn1	none
O=C(NCCN1C(=O)S/C(=C\c2ccc(Cl)c(Cl)c2)C1=O)c1cnccn1	DSG3 Ab inh 88.4
CCOc1ccc(-c2cc(C(=O)N/N=C(\C)c3cccnc3)c3ccccc3n2)c(OCC)c1	none (no result: pPAFAH FP inh)
O=C(CN(C(=O)c1csnn1)c1ccccc1Cl)NC1CCCC1	none (no result: DSG3 Ab inh)
COc1[nH]c(/N=C/c2ccccc2)c(C#N)c1C#N	PAFAH1B3 FP inh 82, PAFAH1B2 FP inh 81, PAFAH2 inh 83 (no result: DSG3 Ab inh)
COc1ccc2c(c1OC)OCC2C (stereo unspecified)	none (no result: M18AAP inhibitor, pPAFAH FP inh)
COc1ccc2c(CC(=O)NCc3ccc4c(c3)OCO4)coc2c1	pPAFAH FP inh 31.8
CCNc1nc(SC(C)C(=O)Nc2ccccc2)nc(N(C)C)n1 (stereo unspecified)	none
Cc1ccc(S(=O)(=O)NC[C@H]2O[C@@H](n3ccc(N)nc3=O)[C@H](O)[C@@H]2O)s1	none (no result: M18AAP inhibitor, PAFAH1B3 FP inh, PAFAH1B2 FP inh, PAFAH2 inh, pPAFAH FP inh)
COc1cc(/C=C2\SC(=S)N(CCCCC(=O)O)C2=O)ccc1OS(=O)(=O)c1ccc(C)cc1	PAFAH1B2 FP inh 30.1 (no result: M18AAP inhibitor)
Cn1cccc1/C=N/NC(=O)CSc1nc2ccccc2[nH]1	none (no result: PAFAH1B3 FP inh, PAFAH1B2 FP inh, PAFAH2 inh)
COc1ccccc1C(=O)Nc1ccc(Oc2ncnc3sc(-c4ccccc4)cc23)cc1	none
CC(=O)Nc1ccc(C23CC4CC(CC(C4)C2)C3)cc1	PAFAH1B2 FP inh 25.5
COc1cccc2cc(C(=O)Nc3ccccc3Cl)/c(=N/NS(=O)(=O)c3ccccc3)oc12	none
Cc1ccc2cccc(NC3OC(=O)c4ccccc43)c2n1 (stereo unspecified)	M18AAP inhibitor 28
O=C(CSCc1ccc(Cl)cc1)NCc1ccc2c(c1)OCO2	PAFAH1B2 FP inh 26.1
CC1(C)CC2(OC2c2ccccc2[N+](=O)[O-])C(=O)c2ccccc21 (stereo unspecified)	none (no result: M18AAP inhibitor, PAFAH1B3 FP inh, PAFAH1B2 FP inh, PAFAH2 inh, pPAFAH FP inh)
c1cncc(Nc2nc(-c3cccs3)cs2)c1	M18AAP inhibitor 30
COc1ccc(CNC(=O)c2ccc(-c3ccccc3)cc2)cc1OC	DSG3 Ab inh 76.2
COc1cccc(CNC(=O)c2ccc(NC(=O)CC3SC(N4CCCC4)=NC3=O)cc2)c1 (stereo unspecified)	none (no result: M18AAP inhibitor)
CCC(=O)c1ccc(OCC(=O)OCC(=O)N2CCCc3ccccc32)cc1	none (no result: M18AAP inhibitor)
Cc1ccc(CN2[C@@H](CC3CCCCC3)COCCS2(=O)=O)cc1	PAFAH1B2 FP inh 31.4
O=C1/C(=C\c2ccco2)SC(=S)N1C1CCS(=O)(=O)C1 (stereo unspecified)	M18AAP inhibitor 29.3 (no result: PAFAH1B3 FP inh, PAFAH1B2 FP inh, PAFAH2 inh)
O=C(CSc1ncccn1)Nc1ccc(Cl)c(S(=O)(=O)N2CCOCC2)c1	none (no result: M18AAP inhibitor)
O=C(Cc1cccs1)NNC(=S)NCc1ccc(Cl)cc1	PAFAH1B2 FP inh 55.1
COc1ccc(C=NNc2ccc([N+](=O)[O-])cc2S(=O)(=O)Nc2ccccc2C(=O)O)cc1OC	pPAFAH FP inh 33.2 (no result: M18AAP inhibitor)
CCOC(=O)c1nc(C)n(-c2cc(OC)c(Cl)cc2Cl)n1	none
COc1ccc(C(=O)Nc2ccc(Oc3nc(C)nc4sc(-c5ccccc5)cc34)cc2)cc1OC	none
COc1cc(/C=C/C(=O)C2C(=O)C=C(C)OC2=O)cc(OC)c1O (stereo unspecified)	M18AAP inhibitor 31.0
COc1ccc(OC)c(CN2CCN(C(=O)c3cccc(S(=O)(=O)Nc4ccc(C)cc4)c3)CC2)c1	pPAFAH FP inh 25 (no result: M18AAP inhibitor)
Cc1ccc(C(=O)Nc2ccc3c(c2)nc(CCNC(=O)c2ccco2)n3C)cc1	none
COc1cc(NC(=O)C2CCCN(S(=O)(=O)c3ccc4c(c3)CCCN4C(C)=O)C2)cc(OC)c1 (stereo unspecified)	pPAFAH FP inh 30
